Experimental data published in PubChem BioAssay (NCATS).
Results filed as inconclusive are left out. Active and inactive are the calls of the source. The call rests on the fitted dose curve; in most records, active means well fitted inhibition curve with a large enough effect; inconclusive means small, poorly fitted or top-dose-only effect; inactive means flat fitted curve, though single readings scatter.

How the values were obtained:
Assay in all cases: qHTS profiling for inhibitors of Plasmodium falciparum proliferation (AID 504749); further: nearly all actives have a fitted effect of over 60% in size
Conditions in all cases: P. falciparum in erythrocytes, SYBR Green DNA, 72 h; series mostly up to 28.7 µM
3D7 = test system: 3D7
How it was run: (§1)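 P. falciparum-infected erythrocytes (0.3% parasitemia, 2.5% hematocrit) incubated with compound 72 h at 37 C, 5% CO2. Parasite DNA detected by SYBR Green after lysis, overnight at room temperature; normalised to 0.29 uM artemisinin and DMSO.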

C2A = test system: C2A
How it was run: as §1

CP191 = test system: CP191
How it was run: as §1

CP192 = test system: CP192
How it was run: as §1

CP194 = test system: CP194
How it was run: as §1

CP237 = test system: CP237
How it was run: as §1

CP250 = test system: CP250
How it was run: as §1

CP256 = test system: CP256
How it was run: as §1

CP268 = test system: CP268
How it was run: as §1

CP305 = test system: CP305
How it was run: as §1

CP315 = test system: CP315
How it was run: as §1

Dd2 = test system: Dd2
How it was run: as §1

HB3 = test system: HB3
How it was run: as §1

JCK = test system: JCK
How it was run: as §1

P94_40 = test system: P94_40
How it was run: as §1

PC15 = test system: PC15
How it was run: as §1

PC49 = test system: PC49
How it was run: as §1

SC27B = test system: SC27B
How it was run: as §1

TAB113 = test system: TAB113
How it was run: as §1

TAB165 = test system: TAB165
How it was run: as §1

Measured: Potency
Potency means the concentration at half of the fitted maximal effect.

CO/N=C(/C(=O)N[C@@H]1C(=O)N2C(C(=O)O)=C(C[n+]3ccc(N)n3CCO)CS[C@H]12)c1csc(N)n1
inactive: all assays above

Cc1cnc(C(=O)O)cn1
inactive: all assays above

CC(O)C1CCC2C3CCC4CC(O)CCC4(C)C3CCC12C (stereo unspecified)
inactive: all assays above

CNC1C(O)C(OC2C(N)CC(N)C(OC3OC(CN)=CCC3N)C2O)OCC1(C)O (stereo unspecified)
inactive: all assays above

CCCCCCCCCCCCCCCC(=O)OCC(COP(=O)(O)OCC[N+](C)(C)C)OC(=O)CCCCCCCCCCCCCCC (stereo unspecified)
inactive: all assays above

CNC(=O)C(N)CSC(C)C1=C(C)c2cc3[n-]c(cc4nc(cc5[n-]c(cc1n2)c(C)c5CCC(=O)O)C(CCC(=O)O)=C4C)c(C)c3C(C)SCC(N)C(=O)NC.[Fe+2] (stereo unspecified)
inactive: all assays above

NC(CSSCC(N)C(=O)O)C(=O)O (stereo unspecified)
not listed: CP192
inactive: all other assays above

CC(=O)OC1C([N+]2(C)CCCCC2)C[C@H]2C3CC[C@H]4C[C@H](OC(C)=O)C([N+]5(C)CCCCC5)CC4(C)C3CCC12C (stereo partly specified)
not listed: CP192 | CP194 | CP268 | CP305 | CP315
inactive: all other assays above

CO[C@H]1C[C@@H]2CC[C@@H](C)[C@@](O)(O2)C(=O)C(=O)N2CCCC[C@H]2C(=O)O[C@H]([C@H](C)C[C@@H]2CC[C@@H](O)[C@H](OC)C2)CC(=O)[C@H](C)/C=C(\C)[C@@H](O)[C@@H](OC)C(=O)[C@H](C)C[C@H](C)/C=C/C=C/C=C/1C
active: 3D7 2.82 µM | C2A 3.55 µM | CP191 2.24 µM | CP192 4.78 µM | CP194 3.38 µM | CP237 5.01 µM | CP250 3.55 µM | CP256 4.47 µM | CP268 4.78 µM | CP305 6.75 µM | CP315 4.26 µM | Dd2 2.82 µM | HB3 8.91 µM | JCK 10 µM | P94_40 2.24 µM | PC15 3.98 µM | PC49 10 µM | SC27B 2.51 µM | TAB113 2.51 µM | TAB165 1.78 µM

CCCCC(=O)O[C@]1(C(=O)CO)CCC2C3CCC4=CC(=O)CCC4(C)C3C(O)CC21C (stereo partly specified)
not listed: Dd2
inactive: all other assays above

C[C@]12CC[C@@H]3c4ccc(O)cc4C[C@@H](CCCCCCCCCS(=O)CCCC(F)(F)C(F)(F)F)C3[C@@H]1CC[C@@H]2O (stereo partly specified)
active: 3D7 10 µM | C2A 10 µM | CP191 7.94 µM | CP237 5.01 µM | CP305 10.7 µM | Dd2 7.08 µM | HB3 5.01 µM | JCK 17.8 µM | P94_40 5.62 µM | PC15 11.2 µM | SC27B 2.82 µM | TAB113 4.47 µM | TAB165 2.24 µM
inactive: CP315

CO/N=C(/C(=O)N[C@@H]1C(=O)N2C(C(=O)O)=C(CSC(=O)c3ccco3)CSC12)c1csc(N)n1 (stereo partly specified)
not listed: CP305
inactive: all other assays above
